High-throughput results (PubChem)
TDP1 cell noCPT = qHTS for Inhibitors of human tyrosyl-DNA phosphodiesterase 1 (TDP1): qHTS in cells in absence of CPT. AID 686978, 2013. Potency, µM (titrated, usually from 46.2 µM), most hits filed as inhibitors. 15% of 420,000 active. DT40 Tdp1-/- hTDP1 cells, no CPT, ATP luminescence, 48 h; note: nearly all actives have a fitted effect of over 55% in size
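Growth of hTDP1-complemented DT40 Tdp1-knockout cells is measured by ATP luminescence after at least 48 hr compound exposure at 37 °C, with DMSO substituting for the 20 nM CPT used in the parallel screen.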
HT1080 IDH1KD tx = kills HT-1080 cells with IDH1 knockdown; HT-1080 IDH1 knockdown viability, ATP luminescence, 48 h; Potency, µM (highest dose often 46.1 µM), most hits filed as cytotoxic; 2% of 360,000 active
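CellTiter-Glo luminescence after 48 h compound exposure at 37 degrees C of IDH1-knockdown HT-1080 cells in 5% FBS RPMI. %Activity scaled between DMSO wells and cell-free media wells, with curves fitted and assigned curve classes.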
TDP1 cell CPT = growth inhibition of DT40 Tdp1-/-;hTDP1 cells with camptothecin (screen for TDP1 inhibitors); chicken DT40 Tdp1-/-;hTDP1 cells + 20 nM CPT, ATP luminescence, 48 h; Potency, µM (top dose mostly 46.2 µM), hits mostly inhibitors; 12% of 420,000 active; AID 686979; note: nearly all actives have a fitted effect of over 55% in size
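Cell growth measured by CellTiter-Glo luminescence after a minimum 48 h, 37 C compound exposure with 20 nM CPT in Tdp1-knockout DT40 cells stably expressing hTDP1, seeded 400/well; qHTS titration format.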
IL-1B inflam inh = inhibitors of inflammasome signaling (IL-1 beta secretion); 4.7% of 360,000 active; THP-1 LPS/ATP IL-1B secretion, AlphaLISA, 16 h; stronger effect = lower value; AID 743279; activity change, % at 57.5 µM; in the data active = activity change below about -50%; inconclusive = mostly about -30% to -49%
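THP-1 cells pretreated 1 hr with compounds (up to 57.5 uM final), then stimulated with LPS (250 ng/mL final) plus ATP (1.25 mM final); secreted IL-1B measured by AlphaLISA after 16 hr, decreased signal indicating inhibition.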
HT1080-NT tox = kills 2HG-producing HT-1080-NT fibrosarcoma cells; 1.6% of 360,000 active; HT-1080-NT fibrosarcoma viability, CellTiter-Glo ATP luminescence, 48 h; Potency, µM (top dose mostly 46.1 µM), hits mostly cytotoxic;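 note: NT is the 2HG producing partner of a matched IDH1 knockdown line; nearly all actives have a fitted effect of over 55% in size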
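Compounds were tested in concentration-response format on HT-1080-NT cells for 48 hours at 37 degrees C. Cell viability came from CellTiter-Glo luminescence; curves were classified by r2, response magnitude and activity.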
Hits are given with their value; [ ] = dose if it differs, or a comment. Only some compounds are listed: those with a hit (about 19% of all), similar ones and a draw of the others. Unless noted, calls come from the whole dose curve; as a rule, active = well fitted curve in the direction sought with a large enough effect; inconclusive = small, poorly fitted or top-dose-only effect, or another doubt; inactive = no such curve, though single readings can be large; an effect the other way counts as inactive or inconclusive.

Cc1ccc(C(=O)NCC(=O)N(C)CC(=O)Nc2ccccc2Br)s1 was read as TDP1 cell noCPT inactive, HT1080 IDH1KD tx inactive, TDP1 cell CPT inactive, IL-1B inflam inh inactive and HT1080-NT tox inactive.
O=C(CCN1CCC(c2ccccc2)C1)c1ccc2c(c1)OCCO2 (stereo unspecified) was read as TDP1 cell noCPT 1.8µM, HT1080 IDH1KD tx 18µM, TDP1 cell CPT 2.1µM, IL-1B inflam inh inactive and HT1080-NT tox 4.6µM.
O=C(Cn1cncn1)NCc1ccc(Cl)cc1 was read as TDP1 cell noCPT inactive, HT1080 IDH1KD tx inactive, TDP1 cell CPT inactive, IL-1B inflam inh inactive and HT1080-NT tox inactive.
`Cc1onc(-c2c(Cl)cccc2Cl)c1C(=O)NC1CCCCC1` gave TDP1 cell noCPT 9.2µM, HT1080 IDH1KD tx inactive, TDP1 cell CPT inconclusive, IL-1B inflam inh inactive and HT1080-NT tox inactive.
Screening Cc1ccc(C(=O)N/N=C\c2ccc(-c3ccc(Cl)c(Cl)c3)o2)cn1 returned TDP1 cell noCPT inconclusive, HT1080 IDH1KD tx 18.4µM, TDP1 cell CPT inconclusive, IL-1B inflam inh inconclusive and HT1080-NT tox 16.4µM.
Screening O=C(CN1C(=O)NC2(CCCC2)C1=O)OCc1ccc(Cl)cc1Cl returned TDP1 cell noCPT inactive, HT1080 IDH1KD tx inactive, TDP1 cell CPT inactive, IL-1B inflam inh inactive and HT1080-NT tox inactive.
`COc1ccccc1C/C(N)=N/OC(=O)/C=C/c1ccccc1` gave TDP1 cell noCPT inactive, HT1080 IDH1KD tx inconclusive, TDP1 cell CPT inconclusive, IL-1B inflam inh -56.5 and HT1080-NT tox inconclusive.
For O=C(CSc1nnc(C2CCCCC2)n1Cc1ccccc1)NCc1ccco1 the results were TDP1 cell noCPT 16.4µM, HT1080 IDH1KD tx inactive, TDP1 cell CPT 16.4µM, IL-1B inflam inh inactive and HT1080-NT tox inactive.
CCn1nc(C)c(NC(=O)c2ccc(Cl)cc2)c1C was read as TDP1 cell noCPT inactive, HT1080 IDH1KD tx inactive, TDP1 cell CPT inactive, IL-1B inflam inh inactive and HT1080-NT tox inactive.
For COc1cccc(OC)c1Nc1nc(C)nc2c1nnn2Cc1ccccc1Cl the results were TDP1 cell noCPT inactive, HT1080 IDH1KD tx inactive, TDP1 cell CPT inactive, IL-1B inflam inh inactive and HT1080-NT tox inactive.
COc1ccc(C(CNC(=O)c2cc3ccccc3o2)N2CCCCC2)cc1 (stereo unspecified) was read as TDP1 cell noCPT 20.6µM, HT1080 IDH1KD tx inactive, TDP1 cell CPT inconclusive, IL-1B inflam inh inconclusive and HT1080-NT tox inactive.
`COc1cc(/C=C(\C#N)c2ccccn2)ccc1OCc1ccccc1Cl` gave TDP1 cell noCPT inconclusive, HT1080 IDH1KD tx inactive, TDP1 cell CPT 14.6µM, IL-1B inflam inh inactive and HT1080-NT tox inactive.
For O=C(c1cc2c(s1)-c1ccccc1OC2)N1CCc2ccccc2C1 the results were TDP1 cell noCPT inactive, HT1080 IDH1KD tx inactive, TDP1 cell CPT inactive, IL-1B inflam inh inactive and HT1080-NT tox inactive.
CCN1CCCC1CNCc1cc2c(OC)c(OC)c(OC)cc2nc1N(C)C (stereo unspecified) was read as TDP1 cell noCPT inactive and TDP1 cell CPT inactive[9.04 µM].
For CCCCC(=O)Nc1nc(C)c(-c2csc(Nc3cc(OC)ccc3OC)n2)s1 the results were TDP1 cell noCPT inconclusive, HT1080 IDH1KD tx inconclusive, TDP1 cell CPT 6.5µM, IL-1B inflam inh inactive and HT1080-NT tox inactive.
Screening COc1ccc(N2CCN(C(CNC(=O)C(=O)NCc3cccs3)c3ccco3)CC2)cc1 (stereo unspecified) returned TDP1 cell noCPT inactive, HT1080 IDH1KD tx inactive, TDP1 cell CPT inactive, IL-1B inflam inh inactive and HT1080-NT tox inactive.
For COc1ccccc1CNC(=O)C1CCCN(c2nnc(-n3c(C)ccc3C)s2)C1 (stereo unspecified) the results were TDP1 cell noCPT inconclusive and TDP1 cell CPT 16µM.
N#C/C(=C/c1cccnc1)c1ccccc1 was read as TDP1 cell noCPT inactive, HT1080 IDH1KD tx inactive, TDP1 cell CPT inactive, IL-1B inflam inh inactive and HT1080-NT tox inactive.
`Cc1cccc(NS(=O)(=O)c2ccc(NC(=O)CN(c3cc([N+](=O)[O-])ccc3C)S(C)(=O)=O)cc2)c1` gave TDP1 cell noCPT inconclusive, HT1080 IDH1KD tx inconclusive, TDP1 cell CPT 16.4µM, IL-1B inflam inh inconclusive and HT1080-NT tox inconclusive.
Screening CCNC(=S)/N=C(/Nc1ccc(OC)cc1)Nc1nc(C)cc(C)n1 returned TDP1 cell noCPT 21µM, HT1080 IDH1KD tx inactive, TDP1 cell CPT 23µM, IL-1B inflam inh inactive and HT1080-NT tox inactive.
Screening CCOC(=O)C1(Cc2cccc(F)c2)CCN(Cc2cnn(CC)c2)CC1 returned TDP1 cell noCPT inconclusive, HT1080 IDH1KD tx inconclusive, TDP1 cell CPT inactive, IL-1B inflam inh inactive and HT1080-NT tox inactive.
For COc1ccc(NC(=O)CN(C)S(=O)(=O)c2ccc3[nH]c4c(c3c2)CCCC4)cc1Cl the results were TDP1 cell noCPT inconclusive and TDP1 cell CPT 23µM.
For N#C/C(=C(/O)COC(=O)CCc1ccc(S(=O)(=O)N2CCOCC2)cc1)c1nc2ccccc2[nH]1 the results were TDP1 cell noCPT 13µM, HT1080 IDH1KD tx inactive, TDP1 cell CPT 16µM, IL-1B inflam inh inactive and HT1080-NT tox inactive.
For COc1cc(C(=O)NCC(=O)N/N=C/c2cccnc2)cc(OC)c1OC the results were TDP1 cell noCPT inactive, HT1080 IDH1KD tx inactive, TDP1 cell CPT inactive, IL-1B inflam inh inactive and HT1080-NT tox inactive.
For NC(=O)CC(NC(=O)c1ccccc1)c1ccc(NC2CCCC2)c([N+](=O)[O-])c1 (stereo unspecified) the results were TDP1 cell noCPT 18.4µM, HT1080 IDH1KD tx inactive, TDP1 cell CPT 4.61µM, IL-1B inflam inh inactive and HT1080-NT tox inactive.
CC(C)(C)n1nnnc1C(c1ccc(C(F)(F)F)cc1)N(Cc1ccccc1)Cc1ccco1 (stereo unspecified) was read as TDP1 cell noCPT inconclusive, HT1080 IDH1KD tx inactive, TDP1 cell CPT 20.6µM, IL-1B inflam inh inactive and HT1080-NT tox inconclusive.
Screening O=C(OCCOc1cccc(Cl)c1)c1cc(S(=O)(=O)N2CCCCC2)ccc1N1CCOCC1 returned TDP1 cell noCPT 8.2µM, HT1080 IDH1KD tx inactive, TDP1 cell CPT 14.6µM, IL-1B inflam inh inactive and HT1080-NT tox inactive.
Screening COc1ccc(NC(=O)N2CCCC(c3nc(-c4ccc(C(C)C)cc4)no3)C2)cc1 (stereo unspecified) returned TDP1 cell noCPT 21µM, HT1080 IDH1KD tx inconclusive, TDP1 cell CPT inconclusive, IL-1B inflam inh -50 and HT1080-NT tox 11µM.
For C=CCOC(=O)Cn1cnc2c(sc3nc(C)cc(C)c32)c1=O the results were TDP1 cell noCPT inactive, HT1080 IDH1KD tx inactive, TDP1 cell CPT inactive, IL-1B inflam inh -71 and HT1080-NT tox inactive.
Screening Cc1ccc(S(=O)(=O)/N=C2\C=C(Nc3ccc(O)cc3)C(=O)c3ccccc32)cc1 returned TDP1 cell noCPT 2.9µM, HT1080 IDH1KD tx 23µM, TDP1 cell CPT 2.1µM, IL-1B inflam inh -97 and HT1080-NT tox 18µM.
